# Screening data deposited in PubChem by National Center for Advancing Translational Sciences (NCATS).
# KB-V1 cytotox: KB-V1 MDR subline cytotoxicity | KB-V1 MDR cells viability, CellTiter-Glo, 72 h | Potency, µM (highest dose often 46.1 µM), usual class: cytotoxic | actives 3.4% (n = 400,000) | AID 1347076; also: nearly all actives have a fitted effect of over 60% in size
#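 Cytotoxicity via CellTiter-Glo luminescence after 72 h compound exposure at 37 degrees C. Cells: drug-selected KB-V1 line, DMEM phenol-red free plus 10% FBS. Compounds tested at multiple concentrations; normalized data fitted to concentration-effect curves.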
# HT1080-NT tox: kills 2HG-producing HT-1080-NT fibrosarcoma cells. Potency, µM (series often up to 46.1 µM), for the others: top-dose activity, negative = less viability, most hits filed as cytotoxic. actives 1.6% (n = 360,000). AID 686970. HT-1080-NT fibrosarcoma viability, CellTiter-Glo ATP luminescence, 48 h;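 also: NT is the 2HG producing partner of a matched IDH1 knockdown line; 0% = DMSO-treated cells and -100% = media-only wells without cells; nearly all actives have a fitted effect of over 55% in size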
#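 A 48-hour cytotoxicity screen used HT-1080-NT cells plated 2 hours before compound delivery. ATP-based CellTiter-Glo luminescence measured viability, normalized to DMSO and no-cell controls.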
# KB-3-1 tox: kills parental KB-3-1 adenocarcinoma cells | actives 1.4% (n = 400,000) | Potency, µM (titrated, usually from 46.1 µM), most hits filed as cytotoxic | KB-3-1 viability, CellTiter-Glo ATP luminescence, 72 h; also: nearly all actives have a fitted effect of over 60% in size
#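 Parental KB-3-1 viability, qHTS format: 72 h compound exposure, 37 °C; CellTiter-Glo; media-only wells and DMSO plates as controls; concentration-effect fits on corrected data.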
# HT1080 IDH1KD tx: kills HT-1080 cells with IDH1 knockdown; HT-1080 IDH1 knockdown viability, ATP luminescence, 48 h; actives 2% (n = 360,000); Potency, µM (doses to about 46.1 µM), for inactives: top-dose activity, negative = toxicity, actives largely listed as cytotoxic;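 also: 0% = DMSO wells and -100% = cell-free medium wells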
#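 % activity derives from luminescence (CellTiter-Glo), normalised to DMSO and no-cell wells. HT-1080-IDH1KD cells, 750/well, had 48 h compound exposure at 37 °C.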
# DT40 TDP1 CPT: DT40-hTDP1 cell growth loss with CPT; chicken DT40 Tdp1-/-;hTDP1 cells + 20 nM CPT, ATP luminescence, 48 h; actives 12% (n = 420,000); AID 686979; Potency, µM (doses to about 46.2 µM), inactives show at the top dose activity change, negative = growth inhibition, actives largely listed as inhibitors; also: nearly all actives have a fitted effect of over 55% in size
#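 Cell growth measured by CellTiter-Glo luminescence after a minimum 48 h, 37 C compound exposure with 20 nM CPT in Tdp1-knockout DT40 cells stably expressing hTDP1, seeded 400/well; qHTS titration format.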
# TDP1 cell noCPT: qHTS for Inhibitors of human tyrosyl-DNA phosphodiesterase 1 (TDP1): qHTS in cells in absence of CPT; DT40 Tdp1-/- hTDP1 cells, no CPT, ATP luminescence, 48 h; Potency, µM (series often up to 46.2 µM), for the others: at the highest dose activity change, negative = growth inhibition, most hits filed as inhibitors; actives 15% (n = 420,000); AID 686978, 2013; also: nearly all actives have a fitted effect of over 55% in size
#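 Readout: luminescence from CellTiter-Glo after 30 min in the dark at RT. Cells: DT40 Tdp1-/- with stable hTDP1, 400/well. Exposure: compounds alone, ≥48 hr, 37 °C.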
# * hit, by the source's call; i = inactive; ? = inconclusive; · = no result shown; [ ] = another dose, or the depositor's remark. An excerpt weighted towards active compounds, which were near 19% of everything screened. Calls follow the shape of the dose curve; as a rule, active = well fitted curve in the direction sought with a large enough effect; inconclusive = small, poorly fitted or top-dose-only effect, or another doubt; inactive = no such curve, though single readings can be large; an effect the other way counts as inactive or inconclusive. Unless noted, % is scaled to controls: 0 for no effect and ±100 for the full control effect; potency is read from the fitted curve at half-maximal effect.
SMILES,KB-V1 cytotox,HT1080-NT tox,KB-3-1 tox,HT1080 IDH1KD tx,DT40 TDP1 CPT,TDP1 cell noCPT
COc1ccc(CC(N)c2csc(NC(=O)NCCc3ccccc3)n2)cc1 (centres undefined),i,?,i,?,?,?
CC1CCCCN1c1nnc(NC(=O)Nc2ccccc2F)s1 (centres undefined),i,·,i,·,?,21µM*
CC(C)(C)[C@@H]1COC(=O)[C@@H](Cc2ccc(F)cc2)C/C=C\C[C@H](CC(=O)N(CCO)Cc2ccccc2)C(=O)N1,i,-9%,i,-10%,23µM*,?
COc1cccc(C(C(=O)NCc2ccccc2)N2CCN(CCN3CCOCC3)CC2)c1OC (centres undefined),i,-1%,i,17%,-6%,-3%
CN(C)c1ccc(/C=C/c2ccnc3ccc(Br)cc23)cc1,i,·,i,·,5.6µM*,5.6µM*
CC(C)=CCC/C(C)=C/CNC(=O)C[C@H]1C[C@H](C(=O)N(C(C)C)C(C)C)[C@@]2(C)c3[nH]c4cc(CCC(=O)N(C)C)ccc4c3CCN2C1=O,i,?,i,?,10µM*,9.2µM*
O=C(CCn1c(=O)c2cccn2c2cccnc21)N1CCN(c2ccccc2F)CC1,·,·,·,·,?,23µM*
COc1cc(C2NC(=O)CS2)cc(OC)c1OC (centres undefined),i,17%,i,18%,4%,-25%
Cc1cccc(-c2nc3c4ccccc4n(Cc4cccc(Cl)c4)c(=O)n3n2)c1,·,·,·,·,21µM*,10µM*
CC(C)(C)c1ccc(C(=O)N2CCC2(C)C(=O)Nc2cccc3ccccc23)cc1 (centres undefined),i,?,i,?,16µM*,23µM*
O=C(Nc1sc2c(c1C(=O)NCc1cccnc1)CCCC2)c1cc(=O)c2ccccc2o1,i,·,i,·,?,?
CCOC(=O)N1CCN(C(=O)c2ccc([N+](=O)[O-])cc2Cl)CC1,i,7%,i,3%,?,?
CCN(Cc1ccncc1)Cc1ccc2c(c1)CN(C(=O)c1ccccc1-n1cccn1)CCO2,·,·,·,·,9%,-12%
COc1ccc(S(=O)(=O)Nc2cccc3c2O[C@H](CN(C)Cc2ccc(Cl)c(Cl)c2)[C@@H](C)CN([C@H](C)CO)C3=O)cc1,i,-28%,i,?,21µM*,18µM*
Cc1cc(NC(=O)Nc2cccc(Cl)c2)n(-c2ccccc2)n1,i,3%,i,2%,-3%,?
Cn1cc([N+](=O)[O-])c(C(=O)Nc2ccc(-c3nc4ccccc4o3)cc2)n1,12µM*,?,18µM*,?,-5%,-12%
Cc1cc(C)c(C(=O)NC2CC(C)(C)Cc3c2cnn3-c2cccc(F)c2)[nH]1 (centres undefined),·,-17%,·,-27%,?,?
N#C/C(=C(/O)c1ccco1)c1nc2ccccc2[nH]1,i,-29%,i,6%,-11%,-17%
O=C(CSc1nnc(COc2ccccc2)o1)NCCc1ccccc1,i,-1%,?,?,8.2µM*,7.3µM*
CCCCc1cc(=O)oc2cc(OC(C)C(=O)NCCN3CCOCC3)ccc12 (centres undefined),i,0%,i,1%,-8%,-8%
Cc1occc1C(=O)N/N=C/C(Br)=C\c1ccccc1,i,-13%,i,-29%,18µM*,12µM*
Cn1cccc1/C=N/NC(=O)c1ccccn1,i,0%,i,3%,?,?
Cc1ccc(C(=O)N2CCN(c3ncnc4c(C)csc34)CC2)cc1,?,17%,i,2%,?,16µM*
COC(=O)Nc1nc2ccc(C(=O)c3ccccc3)cc2[nH]1,·,·,·,·,0.36µM*,0.25µM*
CC(O)(c1cccc(F)c1)c1nc(-c2cc(F)cc(F)c2)cs1 (centres undefined),i,?,i,?,2.9µM*,?
